Screen size: about 200,000 compounds; about 15 (0.007%) were called active. Shown is part of a subset that was picked to be rich in actives. Unmarked numbers belong to inactive results. Cut-off read from the data, not from the text of the source: active = displacement above about 50%; inactive = the rest.

In this test the target is E3 ubiquitin-protein ligase XIAP (Homo sapiens) (UniProt P98170). Nature of the test: small molecules displacing peptide from XIAP – biochemical, IAP family, fluorescence polarization (AID 1018). To be noted: XIAP BIR domain, at 20 µM, active compounds read high. In general terms: In fluorescence polarisation assays a small probe gives low polarisation when free and higher when bound to something large.
Chain of E3 ubiquitin-protein ligase XIAP (Homo sapiens) (P98170 whole entry, looked up, the tested form may be a part): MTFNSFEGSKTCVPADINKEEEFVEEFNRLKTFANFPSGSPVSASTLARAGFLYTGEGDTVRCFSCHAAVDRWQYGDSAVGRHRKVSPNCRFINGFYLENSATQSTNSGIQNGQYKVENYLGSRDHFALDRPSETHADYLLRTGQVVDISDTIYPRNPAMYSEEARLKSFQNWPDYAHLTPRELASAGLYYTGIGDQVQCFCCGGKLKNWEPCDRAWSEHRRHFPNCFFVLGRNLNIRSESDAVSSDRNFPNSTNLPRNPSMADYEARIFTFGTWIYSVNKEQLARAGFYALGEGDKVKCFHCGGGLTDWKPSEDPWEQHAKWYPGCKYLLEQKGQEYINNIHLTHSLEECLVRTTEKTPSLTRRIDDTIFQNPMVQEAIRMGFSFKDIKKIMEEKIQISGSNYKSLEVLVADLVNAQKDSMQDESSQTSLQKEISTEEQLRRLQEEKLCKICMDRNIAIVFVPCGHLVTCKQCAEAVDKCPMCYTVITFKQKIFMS
Consider `COc1ccc(CN2C(=O)c3cccnc3C2Nc2ccc(OC)c(Cl)c2)cc1` (configuration not stated), for which the displacement was -2%.

`Cc1ccc(-n2c(-c3ccccc3)c[n+]3c2CCc2ccccc2-3)c(C)c1`: the displacement was -4.9%.

Consider `O=C1c2ccccc2-c2onc3ccc(NCc4ccco4)c1c23`, for which the displacement is 76.4%.

Consider `CN(C)CCCOC(=O)COc1ccc(C(C)(C)C)cc1`, for which the displacement is -1.4%.

`CCOC(=O)/C=C/S(=O)(=O)c1ccc(NC(C)=O)cc1`: the displacement is -2.6%.

With `CCN1CCN(C(=S)Nc2cc(S(=O)(=O)N(CC)CC)ccc2C)CC1`, the displacement was -2.7%.

Take `Cc1cc(OCC(=O)C(C)(C)C)c2c(C)c(C)c(=O)oc2c1`: the displacement is -1.7%.

Take `Cc1cccc(-c2n[nH]c(=S)n2-c2ccccc2)c1[N+](=O)[O-]`: the displacement was -3.7%.

With `CC1CN(CC(O)COC(c2ccccc2)c2ccccc2)CC(C)O1` (configuration not stated), the displacement is -4.7%.

In the case of `Cc1c(C(=O)C(=O)NCC2CCCO2)c2ccccc2n1C` (configuration not stated), the displacement was -2.9%.

Turning to `CSc1nnc(-c2cccs2)n1-c1ccccc1`, the displacement was 0.8%.

Regarding `Cc1cc(C(F)(F)F)nn1CC(=O)N(C)c1ccccc1`, the displacement was -1.9%.

Consider `Cc1cccc2cc(COC(=O)C(C)C)c(=O)[nH]c12`, for which the displacement was -4.3%.

`S=c1[nH]nc(CN2CCCCC2)n1-c1ccc(Cl)cc1`: the displacement is -9.6%.

Regarding `O=C(O)CCCNc1cc(N2CCC3(CC2)OCCO3)c2noc3c2c1C(=O)c1ccccc1-3`, the displacement is 87.1% (active).

In the case of `CCOC(=O)Nc1ccc(OC)cc1S(=O)(=O)N1CCCCC1`, the displacement was -2.5%.

For `CN(C)S(=O)(=O)c1ccc(C(=O)Nc2ccnn2C2CCCCC2)cc1`, the displacement was -3.3%.

Turning to `O=C(COc1ccccc1)Nc1ccncc1`, the displacement is -2.7%.

Turning to `CCC(/C=N/NC(=O)C(=O)N/N=C/C(CC)CC)CC`, the displacement was -0.2%.

For the compound `Cc1cc(C(=O)NCc2ccc(C(=O)O)o2)c(C)o1`, the displacement was -8.1%.

As for `C=CCSc1nnc(-c2ccccc2NC(=O)CC)c(=O)[nH]1`, the displacement is -1.1%.

`C[N+]1(CC(=O)OCCCc2ccccc2)CCCC1`: the displacement was -9.6%.

`O=C(CN1CCOCC1)N1CCN(S(=O)(=O)c2ccccc2)C1c1ccccc1` (configuration not stated): the displacement is -3.4%.

With `Cc1ccc(Sc2nc(C)cc(C)c2S(C)(=O)=O)cc1`, the displacement is -4.9%.

Turning to `O=C(c1cc(COc2ccc(F)cc2F)on1)N1CCSCC1`, the displacement was -0.5%.

In the case of `CCN(CC)S(=O)(=O)c1ccc(C)c(NC(=O)COC(=O)CNC(=O)c2ccc(C(C)(C)C)cc2)c1`, the displacement was -10.4%.

For the compound `CC(=O)C(C)Oc1cc(C)cc2oc(=O)c(C)c(C)c12` (configuration not stated), the displacement was -5.9%.

Values taken from PubChem BioAssay AID1018 (Sanford-Burnham Center for Chemical Genomics, 2008).
